Records with an inconclusive call do not appear. Activity calls are given as the source filed them. Calls come from the whole dose curve; as a rule, active = well fitted inhibition curve with a large enough effect; inconclusive = small, poorly fitted or top-dose-only effect; inactive = flat fitted curve, though single readings scatter.

Results on 27 compounds are retold here after PubChem BioAssay (NCATS).
% is set by controls: 0 for no effect and ±100 for the full control effect; potency is the fitted concentration of half-maximal effect.

This assay in a line: P-glycoprotein substrates identified in KB-8-5-11 adenocarcinoma cell line, qHTS therapeutic library screen (AID 1346987). Note: nearly all actives have a fitted effect of over 65% in size. Particulars: KB-8-5-11 (P-gp overexpressing) viability, CellTiter-Glo, 72 h; series mostly up to 44.5 µM; activity change, negative = cytotoxicity: at the top concentration. Summed up:
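P-gp-mediated resistance screen: KB-8-5-11 cells treated 72 h with compounds in dose-response. CellTiter-Glo viability.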
(In general: qHTS replaces the single test concentration by a dilution series.)
In the case of `CCc1cnn2c(NCc3ccc[n+]([O-])c3)cc(N3CCCCC3CCO)nc12` (configuration not stated), the Potency is 0.206 µM (active). In the case of `CC(C)(C)OC(=O)N1CCC(OCc2nc(-c3ccncc3)no2)CC1`, the “activity change, negative = cytotoxicity” value was -0.687% (inactive). Regarding `COC(=O)CC(C)(O)CC(=O)OCc1ccc(O[C@@H]2O[C@H](CO)[C@@H](O)[C@H](O)[C@H]2O)cc1` (some centres not stated), the “activity change, negative = cytotoxicity” value was 6.73% [at 17.3 µM] (inactive). The same measure, in the same setting: to `CNS(=O)(=O)CC1CCC(N(C)c2ncnc3[nH]ccc23)CC1` (configuration not stated) belongs -12.4% (inactive). Regarding `C=C1CCC2C(C)(C(=O)OC)CCCC2(C)C1CCC(C)CC(=O)O` (configuration not stated), the outcome was inactive.

As for `OC[C@H]1O[C@@H](OCCc2ccc(O)cc2)[C@H](O[C@@H]2OC[C@](O)(CO)[C@H]2O)[C@@H](O)[C@@H]1O`, the “outcome” value was “inactive [at 17.3 µM]”. Turning to `COc1ccc(-c2ccc(-c3cn(C(=O)N4CCCCC4c4ccccc4)nn3)cc2)cc1` (configuration not stated), the “activity change, negative = cytotoxicity” value was -26.2% (inactive). With `C[C@@H]1O[C@@H](O[C@@H]2[C@@H](O[C@@H]3O[C@@H](C)[C@H](O[C@@H]4OC[C@H](O)[C@H](O[C@@H]5OC[C@@H](O)[C@H](O)[C@H]5O)[C@H]4O)[C@@H](O[C@@H]4OC[C@](O)(CO)[C@H]4O)[C@H]3O)[C@H](OC(=O)[C@]34CCC(C)(C)C[C@H]3C3=CCC5[C@@]6(C)C[C@H](O)[C@H](O[C@@H]7O[C@H](CO[C@@H]8OC[C@H](O)[C@H](O)[C@H]8O)[C@@H](O)[C@H](O)[C@H]7O)C(C)(C)C6CC[C@@]5(C)[C@]3(C)C[C@H]4O)OC[C@H]2O)[C@H](O)[C@H](O)[C@H]1O` (some centres not stated), the outcome is “inactive [at 9.29 µM]”. In the case of `CN(C)c1nc(NC2CCC(NCCc3ccc(Br)cc3OC(F)(F)F)CC2)nc2ccccc12` (configuration not stated), the Potency was 4.61 µM (active).

Consider `CCNCc1nc2c(N)nc3ccccc3c2n1CC(C)(C)O`, for which the “activity change, negative = cytotoxicity” value is 7.86% (inactive). Same read-out and setting: the value for `C=C(C(=O)O)C1CCC2(C)CCC(O)C(C)(O)C2C1` (configuration not stated) was -8.05% (inactive); that for `O=C1C=CC(O)(/C=C/C(=O)OC[C@H]2O[C@@H](Oc3ccc(O)cc3)[C@H](O)[C@@H](O)[C@@H]2O)C=C1` was 4.31% [at 17.3 µM] (inactive). Take `NC(=O)Nc1cc(-c2cccc(F)c2)sc1C(=O)NC1CCCNC1` (configuration not stated): the Potency was 8.2 µM (active). Take `O=C(O)C(O[C@@H]1O[C@H](CO[C@@H]2O[C@H](CO)[C@@H](O)[C@H](O)[C@H]2O)[C@@H](O)[C@H](O)[C@H]1O)c1ccccc1` (some centres not stated): the “outcome” value was “inactive [at 17.3 µM]”.

Turning to `CC(C)C(N)C(=O)OCCOCn1cnc2c(=O)[nH]c(N)nc21` (configuration not stated), the “activity change, negative = cytotoxicity” value was -5.91% (inactive). Take `Cc1nc2sc(C(=O)NCc3ccncc3)c(N)c2c(C)c1Cl`: the “activity change, negative = cytotoxicity” value was -28.6% (inactive).

In the case of `CCCCc1ccc(C(=O)Nc2cc(-c3ccc(Cl)cc3)nn2-c2ccc(Cl)cc2)cc1`, the “activity change, negative = cytotoxicity” value was -18.2% (inactive). The same measure, in the same setting: to `CCCN1CCC(c2cccc(S(C)(=O)=O)c2)CC1` belongs 0.784% (inactive). On the same count and under the same terms, to `CC/C=C\CCO[C@@H]1O[C@H](CO)[C@@H](O)[C@H](O)[C@H]1O` belongs 8.95% (inactive).

`CC(=O)OC1C(=O)C2(C)C(O)CC3OCC3(OC(C)=O)C2C(OC(=O)c2ccccc2)C2(O)CC(OC(=O)C(O)C(NC(=O)c3ccccc3)c3ccccc3)C(C)=C1C2(C)C` (configuration not stated): the Potency was 1.3 µM (active).

As for `CC(O)/C=C/C1OC(=O)CC1Nc1ccc(C(=O)O)cc1` (configuration not stated), the result was inactive. On to `COc1ccc(C(=O)C2CCN(CC(=O)N(Cc3nc4c(c(=O)[nH]3)COCC4)CC3CC3)CC2)cc1`, for which the “activity change, negative = cytotoxicity” value is -11.6% (inactive). As to `CCOC(=O)CCN(C(=O)c1ccc2c(c1)nc(CNc1ccc(C(=N)N)cc1)n2C)c1ccccn1`, the “activity change, negative = cytotoxicity” value was -12.1% (inactive).

Take `CC(=O)N1CCc2ccc(O)c(OC3OC(COC4OCC(O)(CO)C4O)C(O)C(O)C3O)c2C1Cc1ccc(O)cc1` (configuration not stated): the “outcome” value is “inactive [at 17.3 µM]”. Turning to `CC(C)CNCc1ccc(-c2ccccc2S(=O)(=O)N2CCCC2)cc1`, the “activity change, negative = cytotoxicity” value was -23% (inactive).

Take `CC(C)=CCC[C@](C)(O[C@@H]1O[C@H](CO)[C@@H](O)[C@H](O)[C@H]1O)[C@H]1CC[C@]2(C)[C@@H]1[C@H](O)CC1[C@@]3(C)CC[C@H](O)C(C)(C)C3[C@@H](O[C@@H]3O[C@H](CO)[C@@H](O)[C@H](O)[C@H]3O[C@@H]3OC[C@@H](O)[C@H](O)[C@H]3O)C[C@]12C` (some centres not stated): the activity change, negative = cytotoxicity is -2.05% [at 9.29 µM] (inactive). Take `COc1cc(O)cc(C)c1C(=O)O[C@H]1[C@@H](OC(C)=O)[C@H](n2ccc(=O)[nH]c2=O)O[C@@H]1CO`: the “outcome” value was “inactive [at 17.3 µM]”.
